Source: PubChem (National Center for Advancing Translational Sciences (NCATS))
A selection: hits, their analogues and other compounds. The true share with any hit is near 7.6%.
p53 reactivator: mutant p53 re-activation in reporter cells. H1299 p53-A138V BP100-luciferase reporter, luminescence, 24 h. AID 504706. Potency, µM (series often up to 92.2 µM), actives largely listed as activators. hit rate 0.063% among 320,000; also: nearly all actives have a fitted effect of over 45% in size
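p53-null H1299 cells stably carrying temperature-sensitive p53-A138V and a BP100-luciferase reporter were pinned with compounds (4-point, 1:5 series) and held 24 hrs at 37 deg C. Luminescence was read 10 min after detection reagent.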
BRCA1 expr up: BRCA1 expression activation; MCF7-BRCA1-FFLuc reporter, luminescence, 48 h; response scale: scaled: vehicle 0%, 10 µM genistein 100%; Potency, µM (doses to about 46.1 µM), actives largely listed as activators; hit rate 1.1% among 380,000; AID 624202; also: nearly all actives have a fitted effect of over 80% in size
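Quantitative HTS in MCF7 cells stably reporting BRCA1 expression via firefly luciferase. Compound treatment lasts 48 h at 37 °C in phenol-red free MEM. Activation is expressed relative to genistein at 10 microM and DMSO.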
RORgamma inh: inhibitors of mouse ROR gamma transcriptional activity; Drosophila S2 Gal4-RORgamma UAS-luciferase reporter, 20 h; Potency, µM (highest dose often 53.6 µM), most hits filed as inhibitors; P51450; hit rate 5.4% among 310,000; also: nearly all actives have a fitted effect of over 60% in size
Target sequence (P51450 whole entry, looked up, the tested form may be a part): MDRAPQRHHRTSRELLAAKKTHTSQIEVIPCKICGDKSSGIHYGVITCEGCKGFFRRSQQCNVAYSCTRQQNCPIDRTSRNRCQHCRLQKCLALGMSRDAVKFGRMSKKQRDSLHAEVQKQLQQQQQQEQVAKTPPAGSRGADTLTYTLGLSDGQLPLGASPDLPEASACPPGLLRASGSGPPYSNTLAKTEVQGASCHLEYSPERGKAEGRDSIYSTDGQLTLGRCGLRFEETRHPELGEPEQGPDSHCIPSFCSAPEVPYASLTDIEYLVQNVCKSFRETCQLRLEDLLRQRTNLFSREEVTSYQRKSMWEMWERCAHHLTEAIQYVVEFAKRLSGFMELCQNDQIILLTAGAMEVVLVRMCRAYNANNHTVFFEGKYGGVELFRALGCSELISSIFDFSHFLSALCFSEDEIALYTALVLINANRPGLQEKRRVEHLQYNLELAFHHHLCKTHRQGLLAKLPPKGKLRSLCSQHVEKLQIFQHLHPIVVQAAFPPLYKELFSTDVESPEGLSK
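Drosophila S2 cells stably expressing Gal4-DBD/mouse RORγ fusion under metallothionein promoter plus UAS-luciferase; compound 1 h, then 700 uM CuSO4 induction for 20 h at ambient temperature; inhibition read as reduced luminescence.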
Gal4-VP16 FLuc: inhibits Gal4-VP16 luciferase reporter, ROR gamma counter-screen; Drosophila S2 Gal4-VP16 UAS-luciferase, luminescence, 20 h; hit rate 3.5% among 310,000; Potency, µM (highest dose often 53.6 µM), most hits filed as inhibitors; AID 2546;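 also: Gal4-VP16 expression switched on by copper sulfate through the metallothionein promoter; nearly all actives have a fitted effect of over 50% in size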
ELG1 DNA repair: ELG1-dependent DNA repair inhibition; HEK293T ELG1-luciferase reporter, luminescence, 16 h; DNA damage induced by 5-fluorouridine; Potency, µM (top dose mostly 46.1 µM), actives largely listed as inhibitors; hit rate 2.3% among 330,000; also: nearly all actives have a fitted effect of over 55% in size
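Step one: seed 2,000 cells per well. Step two: pin-transfer compound or DMSO alongside 5-fluorouridine. Step three: incubate 16 hr, 37 °C, 5% CO2. Step four: add ONE-Glo, wait 30 min, read luminescence.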
Giardia kill: kills Giardia lamblia. AID 540267. hit rate 0.15% among 340,000. Giardia lamblia trophozoite viability. activity change, % at 7.66 µM, hits read low; in the data active = activity change below about -80%; inconclusive = between about -30% and that limit;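 also: parasites exposed to compound for two days anaerobically before the ATP read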
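Trophozoites 100 cells/well + cpd; 48 hrs, 37 deg C, anaerobic. ATPLite 1-Step added, 15-30 min RT, luminescence read (ATP-based viability).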
Each line names hits and unclear results; the compound was inactive in the other large screens. Unless noted, calls follow the shape of the dose curve; as a rule, active = well fitted curve in the direction sought with a large enough effect; inconclusive = small, poorly fitted or top-dose-only effect, or another doubt; inactive = no such curve, though single readings can be large; an effect the other way counts as inactive or inconclusive.

CCCC(=O)C1=C(O)C(c2cccc(Oc3ccccc3)c2)CCC1=O (centres undefined)	RORgamma inh 13µM, Gal4-VP16 FLuc inconclusive, ELG1 DNA repair 18µM
COC(=O)c1cc(C)nc2c1C(=O)C(=O)C=C2N1CCOCC1	ELG1 DNA repair 5.2µM (no result: p53 reactivator, RORgamma inh, Gal4-VP16 FLuc)
COc1cc2nc3n(c(=O)c2cc1OC)-c1cc2ccccc2cc1C(=O)NC3Cc1ccccc1 (centres undefined)	none (no result: p53 reactivator, RORgamma inh, Gal4-VP16 FLuc, ELG1 DNA repair, Giardia kill)
Cc1cc2ccccn2c1C(=S)NC(=O)c1ccccc1	RORgamma inh 3.2µM, Gal4-VP16 FLuc 3.5µM
Cc1ccc2[nH]c(C(=O)N/N=C/c3ccccc3O)c(C)c2c1	RORgamma inh 1µM, Gal4-VP16 FLuc 6.3µM, ELG1 DNA repair 2.3µM
O=C(NCC1CCCO1)c1ccc(S(=O)(=O)N2CCC(c3nc4ccc(Cl)cc4[nH]3)CC2)cc1 (centres undefined)	RORgamma inh inconclusive, ELG1 DNA repair 13µM
Cc1ccc(NC(=O)c2sc3nc(C)nc(N4CCN(c5ccccn5)CC4)c3c2C)c(C)c1	ELG1 DNA repair inconclusive
COc1cccc(CNC(=O)[C@H](CCSC)NC(=O)N2CCn3c2nc2ccccc23)c1	ELG1 DNA repair 18.3µM
CCc1ccc(-n2c(=S)sc3c(=O)n(-c4ccccc4)c(SCC(=O)O)nc32)cc1	none
COc1ccccc1CNC(=S)NC1CCCC1	RORgamma inh 5.62µM, Gal4-VP16 FLuc 7.08µM
CN(C)C(=O)c1cc([N+](=O)[O-])cc([N+](=O)[O-])c1N(C)C	RORgamma inh inconclusive, Giardia kill inconclusive
Nc1c(C(=O)Nc2ccccc2)c2nc3ccccc3nc2n1CCCN1CCOCC1	RORgamma inh 11µM, Gal4-VP16 FLuc inconclusive
O=C(Nc1ccc(N2CCOCC2)c(Cl)c1)c1cccnc1Cl	RORgamma inh inconclusive
Cc1cccc(-c2nnc(SCC(=O)N3CCCC3)o2)c1	BRCA1 expr up 7.1µM, ELG1 DNA repair inconclusive
Cc1ccc(-c2nnc(SC(C)C(=O)NCC3CCCO3)nc2-c2ccc(C)cc2)cc1 (centres undefined)	ELG1 DNA repair inconclusive (no result: RORgamma inh, Gal4-VP16 FLuc)
COc1ccccc1Cn1c(C(C)C)nc2ccccc21	RORgamma inh 7.94µM, ELG1 DNA repair inconclusive
CCOC(=O)c1cc(-c2ccc3c(c2)OCCO3)n[nH]1	BRCA1 expr up inconclusive, ELG1 DNA repair inconclusive
Cc1onc(-c2ccccc2)c1C(=O)NNC(=S)NC(=O)/C=C/c1cccs1	RORgamma inh 3.5µM, Gal4-VP16 FLuc 4.5µM
COc1ccc(CC(=O)Nc2cccc(-c3nnc(-c4ccco4)o3)c2)cc1	ELG1 DNA repair inconclusive
CN(Cc1cccc(C(F)(F)F)c1)Cc1nc(-c2cnccn2)no1	none
CCCn1c(CCC(=O)Nc2ccccc2Cc2ccccc2)nc2cc(S(=O)(=O)N3CCOCC3)ccc21	ELG1 DNA repair 11.6µM
CC1CC(C)CN(C(=O)C2CCN(S(=O)(=O)N3CCC4(CC3)OCCO4)CC2)C1 (centres undefined)	none
C=CC[C@H](CC(=O)OC(C)(C)C)C(=O)OC[C@@H]1CCCN1C(=O)[C@H](CC=C)CC(=O)N[C@H](CO)Cc1ccccc1	none (no result: RORgamma inh, Gal4-VP16 FLuc)
CC(=O)c1cccc(-n2nnnc2SCC(=O)Nc2cccc(NC(=O)c3ccco3)c2)c1	RORgamma inh inconclusive, ELG1 DNA repair 18µM
COCCCn1cnc2oc3nc4ccccc4nc3c2c1=O	RORgamma inh inconclusive, Gal4-VP16 FLuc 1.3µM, ELG1 DNA repair inconclusive
COc1ccc(S(=O)(=O)NCc2cccnc2)cc1C(=O)N1CCCCC1	none
O=C(N/N=C/c1cn(-c2cccs2)nc1-c1ccccc1)c1ccccc1O	p53 reactivator inconclusive, RORgamma inh 0.0282µM, Gal4-VP16 FLuc inconclusive, ELG1 DNA repair inconclusive
CCCC(=O)N/C(N)=N/c1nc(C)c2ccccc2n1	RORgamma inh 1.12µM
COc1cc(-n2c(-c3ccccc3)n[nH]c2=S)c(OC)cc1Cl	RORgamma inh 5µM
O=C(N/N=C/c1cccs1)c1ccc2nc[nH]c2c1	ELG1 DNA repair inconclusive
CCNc1ccc(S(=O)(=O)N2CCCCC2)cn1	none (no result: RORgamma inh, Gal4-VP16 FLuc)
CCCCN1CC(=O)N2[C@H]3c4cc(Cl)ccc4OC[C@@H]3[C@H](c3ccccc3)[C@]2(C)C1=O	ELG1 DNA repair 18µM (no result: RORgamma inh, Gal4-VP16 FLuc)
COc1ccc(CN(CCC(C)C)S(=O)(=O)c2ccccc2Br)c(OC)c1	ELG1 DNA repair inconclusive (no result: RORgamma inh, Gal4-VP16 FLuc)
Cc1ccc(-c2cc(C(F)(F)F)nc(SCC(=O)c3cccc([N+](=O)[O-])c3)n2)cc1	ELG1 DNA repair 18.4µM
O=C(Nc1ccon1)c1ccc(F)c(S(=O)(=O)N2CCCCC2)c1	none
Cc1ccc(C)c2c1sc(=NC(=O)CN1C(=O)CCC1=O)n2C	none
Cc1cc(NC(=O)C2CCCC2)nc2c1c(=O)oc1ccccc12	ELG1 DNA repair 21µM
CNC(=O)c1c(NC(=O)C2=COCCO2)sc2c1CCC(C)C2 (centres undefined)	ELG1 DNA repair inconclusive
O=C(Nc1ccon1)c1ccc(Cl)c(S(=O)(=O)N2CCCCC2)c1	RORgamma inh 1.4µM, Gal4-VP16 FLuc 2.2µM
CCOC(=O)C1CCN(C(=O)Nc2ccc3nccnc3c2)CC1	RORgamma inh inconclusive
Cc1cc(OCC(=O)N2CCOCC2)c(C(C)C)cc1Cl	RORgamma inh inconclusive
O=C(Nc1nccs1)c1ccc(F)c(S(=O)(=O)N2CCOCC2)c1	none
O=C(CSc1nnc(CNC(=O)c2c(F)cccc2Cl)o1)NCCc1ccccc1	none
Cc1ccc(CNS(=O)(=O)c2c(C)[nH]c(C)c2C(=O)N2CCCCC2)o1	none
C=CCNC(=S)N/N=C(\C)c1ccc(-n2ccnc2)cc1	RORgamma inh 3.16µM, Gal4-VP16 FLuc 7.08µM
Cc1ccc(-c2csc3ncnc(SCc4ccc(C(=O)O)cc4)c23)cc1	RORgamma inh 2.8µM, Gal4-VP16 FLuc 4.5µM
Cc1cc(=O)n2[nH]c(C)c(-c3ccccc3)c2n1	none
COc1cc2c(cc1OC)CN(CC(=O)Nc1ccc(C)c(C)c1)CC2	ELG1 DNA repair inconclusive
Cn1c(N2CCOCC2)c(/C=N/OC(=O)c2ccc(F)cc2)c2ccccc21	RORgamma inh 0.63µM, Gal4-VP16 FLuc 2.2µM, ELG1 DNA repair inconclusive
Cc1ccc(S(=O)(=O)CC(=O)Nc2ncc([N+](=O)[O-])s2)cc1	Giardia kill -84
Cc1ccc(S(=O)(=O)N(Cc2cc3cccc(C)c3[nH]c2=O)c2ccccc2)cc1	RORgamma inh inconclusive, ELG1 DNA repair inconclusive
